# Only some compounds are listed: those with a hit (about 2.6% of all), similar ones and a draw of the others.
# PAFAH1B2 inh = blocks human PAF acetylhydrolase 1b catalytic subunit 2; P68402; recombinant PAFAH1B2, FP-rhodamine activity probe, fluorescence polarization; inhibition, % at 3.39 µM; 340,000 tested, 1.2% active;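 active = inhibition above the mean of all tested compounds plus 3 SD, cut at about 24% in these data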
# PAFAH1B3 FP inh = inhibitors of human PAFAH1B3. recombinant PAFAH1B3, FP-rhodamine probe, fluorescence polarization. inhibition, % at 3.39 µM. 340,000 tested, 0.28% active. AID 492972;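 active = inhibition above the screen-wide average of all tested compounds plus 3 SD, cut at about 25% in these data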
# PKA-R2B activ = activators of human PKA-R2B complex; P22694+P31323; PKA-R2B holoenzyme dissociation, Cy5-IP20 fluorescence polarization; R2B truncated from residue 108, S112A mutant; 0% DMSO only, 100% 113 µM cGMP; activation, % at 11.4 µM; 340,000 tested, 0.079% active;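 active = activation above a cutoff set at the mean over all compounds plus 3 SD, cut at about 18% in these data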;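 also: higher means more holoenzyme dissociation and a rise in polarization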
# pPAFAH FP inh = inhibitors of human plasma PAF acetylhydrolase (pPAFAH); recombinant pPAFAH, FP-rhodamine probe fluorescence polarization; Q13093; 330,000 tested, 1.5% active; inhibition, % at 3.39 µM;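 active = inhibition above the mean inhibition across the screen plus 3 SD, cut at about 25% in these data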;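 also: inhibitors block binding of the rhodamine activity-based probe so polarization drops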
# Target sequence (Q13093 whole entry, looked up): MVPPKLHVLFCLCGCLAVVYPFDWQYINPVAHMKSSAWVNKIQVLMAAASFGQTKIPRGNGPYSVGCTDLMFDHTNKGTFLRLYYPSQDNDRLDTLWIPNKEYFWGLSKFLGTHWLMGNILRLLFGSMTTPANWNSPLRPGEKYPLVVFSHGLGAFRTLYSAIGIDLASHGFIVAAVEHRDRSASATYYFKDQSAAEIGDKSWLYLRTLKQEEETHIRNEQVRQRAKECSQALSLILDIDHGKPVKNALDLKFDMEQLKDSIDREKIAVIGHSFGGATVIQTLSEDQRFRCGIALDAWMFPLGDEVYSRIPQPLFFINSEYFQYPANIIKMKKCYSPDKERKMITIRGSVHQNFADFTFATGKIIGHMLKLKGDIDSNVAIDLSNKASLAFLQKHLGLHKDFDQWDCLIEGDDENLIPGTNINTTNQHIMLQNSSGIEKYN
# PAFAH2 FP inh = PAFAH2 (human) inhibition | Q99487 | recombinant PAFAH2, FP-rhodamine activity probe, fluorescence polarization | inhibition, % at 3.39 µM | 340,000 tested, 0.99% active;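 active = inhibition above the mean over all tested compounds plus 3 SD, cut at about 30% in these data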;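 also: inhibitors block probe labeling of enzyme so polarization drops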
# PKA-R1A activ = activates the PKA-R1A holoenzyme complex; P00514+P68181; activation, % at 11.4 µM; 340,000 tested, 0.083% active; PKA-R1A dissociation, Cy5-IP20 fluorescence polarization; scaled: DMSO 0%, 113 µM cGMP 100%;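 active = percent activation above the mean of all tested compounds plus 3 SD, cut at about 19% in these data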;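 also: higher means more PKAc released from R1A so a rise in polarization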
# PAFAH2 FP conf = confirmation of human PAFAH2 inhibitors; shares compounds with PAFAH2 FP inh; recombinant PAFAH2, FP-rhodamine activity probe, fluorescence polarization; inhibition, % at 3.39 µM; 2,300 tested, 65% active;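 active = mean inhibition over three repeats above a set limit taken from the earlier primary screen, cut at about 30% in these data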;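 also: inhibitor blocks binding of rhodamine activity probe so polarization falls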
# A number is an active result; - = inactive; . = no result shown.
SMILES,PAFAH1B2 inh,PAFAH1B3 FP inh,PKA-R2B activ,pPAFAH FP inh,PAFAH2 FP inh,PKA-R1A activ,PAFAH2 FP conf
Cc1cccc(N2CCN(C(=O)C3CCN(c4ncnc5c4nc4n5CCCCC4)CC3)CC2C)c1 (configuration not stated),-,-,-,-,-,-,.
CC(OC(=O)CCN=C1NS(=O)(=O)c2ccccc21)C(=O)N(C)c1ccccc1 (configuration not stated),-,-,-,-,-,-,.
COc1ccc(C(=O)OCC(=O)c2ccc(F)cc2)cc1OC,-,-,-,-,60,-,57
Cc1ccc(S(=O)(=O)N(C)C)cc1NC(=O)COC(=O)c1ccc2c(c1)OCO2,-,-,-,-,60,-,52
O=C(COC(=O)c1ccc2c(c1)OCCO2)Nc1ccc(F)cc1,-,-,-,.,81.1,-,82.3
Cc1cc(NS(=O)(=O)c2ccc(NC(=O)CCCOc3cccc(C)c3C)cc2)no1,-,-,-,-,-,-,.
CC(C)(C)S(=O)(=O)c1cnc2c(S(=O)(=O)c3ccccc3)cnn2c1N,-,-,-,-,29.7,-,-
O=C(c1ccccc1F)n1c2c(c3ccccc31)CCCC2,-,-,-,-,-,-,.
O=C(COC(=O)c1cccc(F)c1)Nc1ccc2c(c1)OCCO2,-,-,-,-,31,-,-
CCOC(=O)Cn1c(=O)oc2cc(S(=O)(=O)NCCCc3ccccc3)ccc21,-,-,-,-,-,-,.
CCOc1ccccc1C(=O)OCC(=O)Nc1ccc(N2CCCCC2)cc1,-,-,-,-,36,-,-
O=C(/C=C/c1ccccc1)Nn1c(-c2cccs2)nc2ccccc2c1=O,-,-,-,-,-,-,.
COc1cccc(N2CCN(CC(=O)Nc3ccc(SC(F)F)cc3)CC2)c1,-,-,-,-,-,-,.
CCCNC(=O)Nc1cc(S(=O)(=O)CC)ccc1O,-,-,-,-,-,-,.
CCCc1cc(=O)n2nc(N3CCC(C(=O)NCc4ccc(C)o4)CC3)sc2n1,-,-,-,-,-,-,.
O=C(COC(=O)CCCN1C(=O)c2cccc3cccc(c23)C1=O)Nc1cccc(Br)c1,-,-,-,-,56.2,-,-
CC(C)NC(=S)N/N=C/c1cc(Br)ccc1O,-,-,-,-,32,-,32
C=CCn1c(C)cc(C(=O)COC(=O)/C=C/c2c(C)nn(C3CCS(=O)(=O)C3)c2Cl)c1C (configuration not stated),-,-,-,-,53,-,43
CCOC(=O)CN1C(=O)N[C@@H](CCc2ccccc2)[C@H](C(C)=O)[C@H]1C,-,-,-,-,-,-,.
COc1cc(N)c(Cl)cc1C(=O)OCC(=O)NCC1CCCCC1,-,-,-,-,60,-,52
O=C(COC(=O)COc1ccc(Br)cc1)NC1CCCCCC1,-,-,-,-,-,-,.
O=C(NCc1cccnc1)c1ccc(-c2cccc(Cl)c2Cl)o1,-,-,-,-,-,-,.
Nc1ccc(C(=O)OCc2nc3ccccc3s2)cc1,-,-,-,-,60,-,48
CC(=O)c1ccc(NC(=O)COC(=O)Cc2ccsc2)cc1,-,-,-,-,-,-,.
COc1cccc(C(=O)O/N=C2\CCS(=O)(=O)c3sccc32)c1,-,-,-,-,70,-,37
SMILES,PAFAH1B2 inh,PAFAH1B3 FP inh,PKA-R2B activ,pPAFAH FP inh,PAFAH2 FP inh,PKA-R1A activ,PAFAH2 FP conf
CC(C)NC(=O)COC(=O)c1ccc(NS(=O)(=O)c2ccc3c(c2)OCCO3)cc1,-,-,-,-,51.3,-,43.0
O=C(COC(=O)c1ccccc1OC(F)F)Nc1ccc(N2CCCCC2)cc1,-,-,-,-,42,-,37
COc1ccccc1C/C(N)=N/OC(=O)c1ccco1,-,-,-,-,58,-,62
O=C(OCn1nnc2ccccc2c1=O)c1ccc(O)cc1,-,-,-,-,33.3,-,-
O=C1CCCC(O)=C1N=Nc1ccc(Cl)c(Cl)c1,-,-,-,-,33.0,-,-
O=C(COC(=O)C1CC2C=CC1C2)NCc1ccco1 (configuration not stated),-,-,-,-,32,-,-
N/C(=N\OC(=O)c1cccs1)C1(c2ccc(Cl)cc2Cl)CC1,-,-,-,-,58.0,-,30.2
Cc1cc2oc(=O)cc(CSc3nc(N)cc(N)n3)c2cc1C(C)C,-,-,-,-,-,-,.
COc1ccc(/C=C/C(=O)OCC(=O)N2CCCCCC2)c(OC)c1,-,-,-,-,44.3,-,36.0
Cc1ccc(NC(=O)COC(=O)C2CC2)c(Br)c1,-,-,-,-,55.3,-,39.1
O=C(N[C@H]1/C=C\[C@@H](O)CCCC1)OCc1ccccc1,-,-,-,-,-,-,.
Cn1cccc1C(=O)OCC(=O)Nc1cccc(S(=O)(=O)N2CCOCC2)c1,-,-,-,-,-,-,.
N#CC1=C(N)Oc2cc(O)c(C=Nc3ccccc3)cc2C1c1ccccc1 (configuration not stated),-,-,-,-,-,-,.
CCOC(=O)/C(C#N)=C\c1cc(C)n(-c2ccccc2)c1C,-,-,-,-,-,-,.
COc1ccccc1CC(=O)Nc1cc(Cl)ccc1O,-,-,-,-,83.0,-,80.3
Cc1nnc(NC(=O)c2ccc(Br)o2)s1,-,-,-,-,-,-,.
Cc1noc(C)c1C(=O)OCC(=O)/C=C1/N(C)c2ccccc2C1(C)C,-,-,-,.,-,-,.
O=C1C=C(c2ccc(CO)cc2)C[C@@H](c2ccc(F)cc2)C1,.,.,-,.,.,-,.
COc1ccc2[nH]c(=O)c(CN(C(=O)c3cccnc3)c3ccccc3)cc2c1,-,-,-,-,-,-,.
Cc1ccccc1S(=O)(=O)/N=C(/Nc1nc2ccccc2s1)c1ccccc1,-,-,-,-,36,-,30
Cc1oc2c(c1C(=O)c1ccc(Cl)cc1)C(=O)C(=O)c1ccccc1-2,-,-,-,.,-,-,.
Cc1ccc(S(=O)(=O)CCC(=O)OCC(=O)N(C)CC(=O)Nc2ccc(F)cc2)cc1,-,-,-,-,-,-,.
CN(C(=O)CCCN1CCCC1=O)C1CCCN(Cc2ccccc2F)C1 (configuration not stated),-,-,-,.,-,-,.
Cc1ccc(C)c(S(=O)(=O)Nc2cc3c4c(c2)CCC(=O)N4CCC3)c1,-,-,-,-,-,-,.
Cc1cc(Br)c(NC(=O)COC(=O)C2CCCCC2)c(Br)c1,-,-,-,-,33.2,-,31.6
